Test results taken from ChEMBL document CHEMBL3988442, “University of Dundee, Small-Polar-MMV Screening Library” (2021).
The whole screen tested about 69,000 compounds, of which about 950 (1.4%) showed an effect of 50% or more. Shown is part of a subset that was picked to be rich in strong results.

These compounds were tested on Mycobacterium tuberculosis (assay: Cornell M. t heat shock assay; also: in the data most compounds retested in dose-response had high values).
Type: functional, organism-based
Set-up: dose or concentration left out as unconfirmed

Compared with `Cc1noc(C)c1C(=O)N1CCOC2(COCCN(C(C)C)C2)C1.O=C(O)C(F)(F)F` (stereo not drawn), `Cc1ccc(CN2CCC3(CC2)COCCN3S(C)(=O)=O)o1.O=C(O)C(F)(F)F` is higher in “Percent Effect” value: 7.392% for the first, 38.18% for the second.

Going from `CC(CNCc1ccc(Br)cc1)Oc1ccccn1.Cl` (stereo not drawn) to `CCCOc1ccc(CNc2cncc(-n3cccn3)n2)cc1`, the “Percent Effect” value rises from -4.228% to 63.69%.

Compared with `CN(C)CCn1c2c(ccc1=O)CCN(Cc1cnn(C)c1)CC2.O=C(O)C(F)(F)F.O=C(O)C(F)(F)F`, `Cc1nc(CN2CCC3(CC2)CC(c2cccnc2)C(=O)N3C)cs1.O=C(O)C(F)(F)F.O=C(O)C(F)(F)F` (stereo not drawn) is higher in “Percent Effect” value: 10.2% for the first, 40.95% for the second.

Going from `CC(C)NC(=O)N1CCC2(CCC(=O)N2CCN(C)C)CC1.O=C(O)C(F)(F)F` to `CNC(=O)CN1CCOCC12CCN(C(=O)c1ccccc1)CC2.O=C(O)C(F)(F)F`, the “Percent Effect” value falls from -12.81% to -17.78%.

First: CN1CCN(C(=O)c2csnn2)c2ccccc21
Second: CN1CCN(C(=O)c2cnsn2)c2ccc(F)cc21
The “Percent Effect” value of the first is lower: -18.09% for the first, 82.14% for the second.

Compared with `CN1CCN(C(=O)c2cnsn2)c2cc(F)ccc21`, `CN1CCCN(C(=O)c2cnsn2)c2cc(F)ccc21` is lower in “Percent Effect” value: 57.04% for the first, -35.83% for the second.

Compared with `CN1CCN(C(=O)CCc2cccnc2)c2ccc(F)cc21`, `CN1CCCN(C(=O)c2cnsn2)c2cc(Cl)ccc21` is lower in “Percent Effect” value: 15.62% for the first, -8.8% for the second.

Going from `Clc1ccccc1CCN1CCN(c2ccc3nncn3n2)CC1` to `CCOc1ccc(C(=O)N2CCN(c3nccn3C)CC2)cc1.Cl`, the “Percent Effect” value falls from 33.42% to -17.36%.

Compared with `Cc1ccc(-c2nc(CN3CCCC(Cn4cncn4)C3)cs2)o1` (stereo not drawn), `O=CO.c1cc2nccc(CC3CCCN(Cc4c[nH]cn4)CC3)c2cn1` (stereo not drawn) is lower in “Percent Effect” value: 9.33% for the first, -8.502% for the second.

Compared with `O=C(CC1CC1)N1CCC2(COCc3cnc(N4CCOCC4)nc32)C1` (stereo not drawn), `CC(C1CCN(Cc2c(Cl)cncc2Cl)CC1)N1CCOCC1` (stereo not drawn) is lower in “Percent Effect” value: 6.453% for the first, -44.11% for the second.

Compared with `Cc1cnn(CCNCc2csc(-c3ccsc3)n2)c1`, `Cc1cnn(CCNCc2csc(-c3cccs3)n2)c1` is lower in “Percent Effect” value: 107.8% for the first, 25.75% for the second.

First: Cc1cnn(CCNCc2csc(-c3ccccc3)n2)c1
Second: Cc1cnn(CCNCc2csc(-c3ccc(F)cc3)n2)c1
The “Percent Effect” value of the first is higher: 104.4% for the first, 22.16% for the second.

Compared with `Cc1cnn(CC(C)NCc2csc(-c3ccsc3)n2)c1` (stereo not drawn), `Cc1cnn(CC(C)NCc2csc(-c3cnn(C)c3)n2)c1` (stereo not drawn) is lower in “Percent Effect” value: 27.16% for the first, -23.56% for the second.

First: Cc1cccc(N2CCc3ncc(CNS(C)(=O)=O)n3CC2)n1.O=C(O)C(F)(F)F
Second: Cc1ccc(N2CC[C@@H]3[C@@H]2CCN3C(=O)Cc2cccs2)nn1.O=C(O)C(F)(F)F
The “Percent Effect” value of the first is lower: -36.69% for the first, 1.861% for the second.

Compared with `Cc1ccc(C2CCCN2S(=O)(=O)N(C)CCc2ccccn2)o1` (stereo not drawn), `CN(CCc1ccccn1)S(=O)(=O)N1CCCC1c1ccco1` (stereo not drawn) is lower in “Percent Effect” value: 69.2% for the first, 16.77% for the second.

Going from `Cc1ccc(C2CCCN2S(=O)(=O)N(C)Cc2cnccn2)o1` (stereo not drawn) to `COCCNS(=O)(=O)c1cccc2c1CN(C(=O)c1cnccn1)CC2`, the “Percent Effect” value rises from -5.103% to 3.399%.

Going from `I.c1cc2c(cc1C1(CNC3=NCCN3)CCCC1)OCCO2` to `Br.O=C(CN(C1=NCCCC1)c1ccccc1)c1ccc2c(c1)OCCO2`, the “Percent Effect” value falls from -5.173% to -15.61%.

Going from `COc1ccc(OC)c(NC(=O)N2CCCC2c2ccco2)c1` (stereo not drawn) to `COc1ccc(NC(=O)N2CCCC2c2ccco2)c(OC)c1` (stereo not drawn), the “Percent Effect” value rises from 25.75% to 74.57%.

First: COc1ccccc1NC(=O)N1CCCC1c1ccco1 (stereo not drawn)
Second: Cc1cc2cccc(NC(=O)N3CC[C@@H]4CC[C@H](C3)N4C)c2o1
The “Percent Effect” value of the first is higher: 40.09% for the first, 25.84% for the second.

Compared with `O=C(O)CC(O)(CC(=O)O)C(=O)O.c1ccc([C@@H]2CN(Cc3cccnc3)C[C@H]2c2cc[nH]n2)cc1`, `O=C(O)C(F)(F)F.O=C(O)C(F)(F)F.O=C(O)C(F)(F)F.c1cncc(CN2CCC3(CC2)CC(c2cccnc2)CO3)c1` (stereo not drawn) is lower in “Percent Effect” value: -3.502% for the first, -27.59% for the second.

Going from `CCN1CCN(C(=O)Cn2nc(C(F)(F)F)c(Br)c2C2CC2)CC1` to `CCCN1CCN(C(=O)Cn2nc(C(F)(F)F)c(Br)c2C2CC2)CC1`, the “Percent Effect” value falls from -4.049% to -16.27%.

First: CN1CCN(C(=O)Cn2nc(C(F)(F)F)c(Br)c2C2CC2)CC1
Second: CN(C)Cc1cc(C2CCN(C(=O)C3CCCNC3)CC2)nn1C.Cl (stereo not drawn)
The “Percent Effect” value of the first is higher: 82.35% for the first, -6.1% for the second.

Compared with `CN1CCC(N2Cc3nc(N)ncc3C2=O)CC1`, `Nc1ncc2c(n1)CN(C1CCCC1)C2=O` is higher in “Percent Effect” value: -6.315% for the first, 101.8% for the second.

First: CC1CCC(N2Cc3nc(N)ncc3C2=O)CC1 (stereo not drawn)
Second: Cc1cc(-c2cnn(CCNC(=O)C3CC3)c2C2CC2)on1
The “Percent Effect” value of the first is higher: 7.341% for the first, -1.703% for the second.

First: COCCN1CCc2c(CNC(=O)c3nccn3C)cncc2C1.Cl.Cl.Cl
Second: COCCNS(=O)(=O)c1ccc2c(c1)CCN(C(=O)c1cncn1C)C2
The “Percent Effect” value of the first is lower: 7.945% for the first, 91.56% for the second.

Compared with `O=C(c1cccc2cccnc12)N1CC[C@@]2(CCCO2)[C@@H](O)C1`, `CSc1ncccc1C(=O)N1CCC2(CC1)OCCCC2O` (stereo not drawn) is lower in “Percent Effect” value: 50.53% for the first, 9.306% for the second.

First: O=C(c1cccnc1O)N1CCC2(CCCO2)CC1
Second: CCS(=O)(=O)N1CCOC2(CCCN(Cc3ccccn3)C2)C1.O=C(O)C(F)(F)F (stereo not drawn)
The “Percent Effect” value of the first is lower: -109.6% for the first, 2.925% for the second.

Going from `CCOc1ccc(C(=O)CC(SC2CCCCC2)C(=O)O)cc1` (stereo not drawn) to `Br.CCOc1ccc(N(CC(=O)c2ccccc2)C2=NCCCCC2)cc1`, the “Percent Effect” value rises from 28.66% to 104.1%.

Going from `Cc1ccc(N(CC(=O)N2CCCCC2)C(=O)C2CCCO2)cc1` (stereo not drawn) to `Br.Cc1ccc(N(CC(=O)c2ccc(Br)cc2)C2=NCCCCC2)cc1`, the “Percent Effect” value rises from -0.08324% to 103.6%.

First: Br.Cc1cccc(N(CC(=O)c2ccccc2)C2=NCCCCC2)c1
Second: Br.Cc1ccc(C(=O)CN(C2=NCCCCC2)c2ccccc2)cc1
The “Percent Effect” value of the first is lower: 15.52% for the first, 26.5% for the second.

First: Br.O=C(CN(C1=NCCCC1)c1ccccc1)c1ccc(OC(F)F)cc1
Second: Br.COc1ccc(C(=O)CN(C2=NCCCCC2)c2ccccc2)cc1
The “Percent Effect” value of the first is higher: 95.91% for the first, 22.41% for the second.

Compared with `Br.O=C(CN(C1=NCCCC1)c1ccccc1)c1ccccc1`, `Br.O=C(CN(C1=NCCCCC1)c1ccc(Cl)cc1)c1ccccc1` is higher in “Percent Effect” value: -38.94% for the first, 102% for the second.

First: C[S+]([O-])c1nncn1CC(=O)c1ccc(OC(F)F)cc1 (stereo not drawn)
Second: CC(C1CCN(Cc2ccc(OC(F)F)cc2)CC1)N1CCOCC1 (stereo not drawn)
The “Percent Effect” value of the first is lower: 27.46% for the first, 96.37% for the second.

First: COc1ccc(CN2C[C@@H]3CC[C@H](C2)N(S(=O)(=O)C2CC2)C3)cc1
Second: CC(C)Oc1ccc(CN2CCC(Cc3nnc(CO)n3C)CC2)cc1
The “Percent Effect” value of the first is higher: -4.175% for the first, -21.53% for the second.

Compared with `CC(=O)NCCc1cc2nc(-c3ccncc3)ccn2n1`, `CNC(=O)COc1ccc(CNc2cncc(-n3cccn3)n2)cc1` is lower in “Percent Effect” value: 1.137% for the first, -4.201% for the second.

Going from `COCCC(=O)N1CCCC2(CCCN2Cc2ccccc2F)C1.O=C(O)C(F)(F)F` (stereo not drawn) to `O=C(O)C(F)(F)F.O=C1COC2(CCN(S(=O)(=O)C3CC3)CC2)CN1c1cccnc1`, the “Percent Effect” value rises from -33.92% to -24.7%.

Compared with `CNC(=O)[C@H]1C[C@@H]2CN(Cc3ccc(C)cc3)C[C@H]1O2.O=C(O)C(F)(F)F`, `Cc1ccc(N2CC[C@H]3O[C@H](C(=O)N4CCCCO4)CC[C@H]32)nn1.O=C(O)C(F)(F)F` is higher in “Percent Effect” value: 33.5% for the first, 36.81% for the second.

Going from `O=C(C1CC1)N1CC[C@@H]2[C@H](CC1)N(Cc1cccnc1)CCS2(=O)=O.O=C(O)C(F)(F)F.O=C(O)C(F)(F)F` to `CC(=O)NCC(=O)N1Cc2nccn2CC(COc2cccnc2)C1.O=C(O)C(F)(F)F` (stereo not drawn), the “Percent Effect” value falls from -20.85% to -35.06%.

First: COCCNS(=O)(=O)c1cccc2c1CN(C(=O)c1ccccc1)CC2
Second: Cl.c1ccc(CCNc2cccc(C3CCCNC3)n2)cc1 (stereo not drawn)
The “Percent Effect” value of the first is higher: -0.08173% for the first, -24.38% for the second.

Compared with `CC(C1CCN(Cc2ccc(N(C)C)nc2)CC1)N1CCOCC1` (stereo not drawn), `CC(C)Oc1cccc(CN2CCC(C(C)N3CCOCC3)CC2)c1` (stereo not drawn) is higher in “Percent Effect” value: -22.49% for the first, 91.46% for the second.

Compared with `CC(C1CCN(Cc2ccccc2OC(F)F)CC1)N1CCOCC1` (stereo not drawn), `CC(C1CCN(Cc2cccc(OC(F)F)c2)CC1)N1CCOCC1` (stereo not drawn) is lower in “Percent Effect” value: 90.2% for the first, 1.128% for the second.

Going from `CC(C)Oc1cccc(CN2CCC(c3n[nH]c4ncccc34)CC2)c1` to `CCC(=O)N1CCC(c2cncc(Oc3cccnc3)n2)CC1`, the “Percent Effect” value rises from -24.22% to -19.43%.

Compared with `FC(F)Oc1ccccc1CN1CCCC(c2nccn2CC2CC2)C1` (stereo not drawn), `Cc1nc(C2(O)CCCNCC2)sc1CCOc1ccccc1F.Cl` (stereo not drawn) is lower in “Percent Effect” value: 23.85% for the first, -4.166% for the second.

Going from `CCN1CCOCC12CCN(c1cnccn1)CC2.O=C(O)C(F)(F)F` to `O=S(=O)(c1ccccc1)N1C(CN2CCOCC2)[C@]2(O)CC[C@H]1CC2` (stereo partly drawn), the “Percent Effect” value falls from -4.677% to -28.69%.

First: CC(C)(CO)CNC(=O)c1cc(-c2cc[nH]n2)n2ccccc12.O=C(O)C(F)(F)F
Second: Cc1cc(-c2cnn(CCNC(=O)c3cc[nH]n3)c2C2CC2)on1
The “Percent Effect” value of the first is lower: 10.76% for the first, 53.69% for the second.

Going from `CCOCc1ccc(CNc2cncc(-n3cccn3)n2)cc1` to `COCCC(=O)N1CCC(c2cncc(Oc3cccnc3)n2)CC1`, the “Percent Effect” value rises from -0.9926% to 51.38%.

Compared with `CCOc1cc(CN(C)CC(=O)O)ccc1OC(F)F.Cl`, `CCOc1ccc(Cl)cc1C1CCCN1.Cl` (stereo not drawn) is higher in “Percent Effect” value: -22.89% for the first, -11.35% for the second.

Compared with `Cc1cc(-c2cnn(CCNC(=O)c3cnn(C)c3)c2C2CC2)on1`, `NCC(=O)N1CCC(c2cncc(Oc3cccnc3)n2)CC1` is higher in “Percent Effect” value: -6.591% for the first, -6.248% for the second.

Compared with `O=C1NCCCC1NC(=O)C1(c2cccc(Cl)c2)CCC1` (stereo not drawn), `Cl.Clc1cccc(N[C@H]2CCCN[C@H]2Cc2ccccc2)c1` is higher in “Percent Effect” value: 0.8202% for the first, 104.4% for the second.
